Source: PubChem (National Center for Advancing Translational Sciences (NCATS))
In the library only some 2.5% were active in any assay of this set; here they are far more common.
p53ts 32C kill – qHTS Screen for Compounds that Selectively Target Cancer Cells with p53 Mutations: Cytotoxicity of p53ts Cells at the Permissive Temperature; 130,000 compounds, 0.93% hits; Potency, µM (doses to about 46.1 µM), inactives show at the top dose activity change, negative = cytotoxicity, actives largely listed as cytotoxic; H1299-p53A138V at 32C, ATP luminescence viability, 24 h; AID 924, 2007;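 also: 0% = DMSO and -100% = full killing by reference compound; nearly all actives have a fitted effect of over 55% in size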
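Cells: H1299 p53ts (A138V), 600/well, pre-incubated 16–30 h at 37C. Cpd up to 46 uM, 24 h, 32C. Readout: ATPlite luminescence, 20 min RT. Normalization: DMSO vs tamoxifen 100 uM. AC50 by Hill equation.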
p53ts 39C kill – qHTS Screen for Compounds that Selectively Target Cancer Cells with p53 Mutations: Cytotoxicity of p53ts Cells at the Nonpermissive Temperature; Potency, µM (doses to about 46.1 µM), for inactives: at the top dose activity change, negative = cell killing, actives largely listed as cytotoxic; 130,000 compounds, 1.5% hits; H1299-p53A138V viability at 39C, ATP luminescence, 24 h; AID 902, 2007; also: nearly all actives have a fitted effect of over 55% in size
FLuc inh – qHTS Assay for Inhibitors of Firefly Luciferase; purified firefly luciferase, luminescence, 8 min; 72,000 compounds, 2.2% hits; Potency, µM (doses to about 57.1 µM), without a hit: at the top dose activity change, negative = inhibition, most hits filed as inhibitors; Luciferin 4-monooxygenase (Photinus pyralis), P08659; also: nearly all actives have a fitted effect of over 40% in size
Target sequence (P08659 whole entry, looked up): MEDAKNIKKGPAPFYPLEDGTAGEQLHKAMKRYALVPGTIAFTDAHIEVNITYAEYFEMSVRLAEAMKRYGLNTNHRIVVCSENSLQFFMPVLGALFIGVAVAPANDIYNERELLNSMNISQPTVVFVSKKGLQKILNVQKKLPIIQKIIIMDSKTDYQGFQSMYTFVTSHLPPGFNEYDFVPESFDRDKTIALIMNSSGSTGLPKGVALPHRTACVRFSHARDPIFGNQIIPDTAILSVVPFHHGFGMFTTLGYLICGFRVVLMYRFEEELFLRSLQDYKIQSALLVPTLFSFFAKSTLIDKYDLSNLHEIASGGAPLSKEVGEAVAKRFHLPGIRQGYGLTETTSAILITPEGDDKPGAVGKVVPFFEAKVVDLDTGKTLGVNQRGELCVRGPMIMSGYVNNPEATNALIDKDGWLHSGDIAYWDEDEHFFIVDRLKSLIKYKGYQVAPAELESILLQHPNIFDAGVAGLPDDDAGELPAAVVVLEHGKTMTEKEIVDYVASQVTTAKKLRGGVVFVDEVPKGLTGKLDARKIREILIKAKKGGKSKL
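Inhibition of light generation by firefly luciferase from ATP and luciferin was profiled with concentration-response curves per sample, ATP held at 10 uM within the enzyme's linear range. Plates were read by luminescence after an 8-minute ambient incubation.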
Active calls of the source: *; ? = inconclusive; . = not tested or not shown; ! = not confirmed by another sample; [ ] = another dose, or the depositor's remark. Calls follow the shape of the dose curve; as a rule, active = well fitted curve in the direction sought with a large enough effect; inconclusive = small, poorly fitted or top-dose-only effect, or another doubt; inactive = no such curve, though single readings can be large; an effect the other way counts as inactive or inconclusive. Unless noted, % is scaled to controls: 0 for no effect and ±100 for the full control effect; potency is read from the fitted curve at half-maximal effect.

SMILES	p53ts 32C kill	p53ts 39C kill	FLuc inh
CCn1cnc2c(Nc3cccc(Cl)c3)nc(N[C@@H]3CCCC[C@H]3N)nc21	10µM*	12.6µM*	0.3%
Cn1ncnc2c(=O)n(C)c(=O)nc1-2	0.794µM*	5.01µM*	-0.3%
C=CCCN1C[C@@H]2C[C@H](C1)c1cccc(=O)n1C2	.	.	0.9%[11.4 µM]
COc1cccc(-c2cc(C(=O)Nc3cnn(Cc4ccc(Cl)cc4Cl)c3)no2)c1	?	10µM*	.
CC(C)[C@@]1(NC(=O)[C@@H]2C[C@H]3c4cccc5[nH]cc(c45)C[C@@H]3N(C)C2)O[C@@]2(O)[C@H]3CCCN3C(=O)[C@@H](Cc3ccccc3)N2C1=O	.	.	1.8%[11.4 µM]
O=C(O)c1cc[c]([Hg][S]c2ncnc3nc[nH]c23)cc1	-11.9%[9.22 µM]	?	?
CCCN1CCC[C@H](c2cccc(C#N)c2)C1	-8.6%	-7.2%	-1.2%
C[C@H](N)c1cccc(Cl)c1Cl	8.6%	3.3%	-1.6%
C[N+]1(C)CCc2cc3c(cc2[C@@H]1[C@@H]1OC(=O)c2c1ccc1c2OCO1)OCO3	-9.8%	17.6%	-4.9%
O=C(CSc1oc(-c2ccccc2)nc1S(=O)(=O)c1ccc(Cl)cc1)Nc1ccc(F)cc1	?	12.6µM*	.
C=C1C/C(=C\C)C(=O)O[C@@H]2CCN3CC=C(COC(=O)[C@]1(C)O)[C@H]23	.	.	1.7%[11.4 µM]
CCCCCCC(N)CC(=O)O (stereo unspecified)	1.4%	10.2%	-0.2%
COc1cc2[nH]c(=O)n(CCCCCC(=O)N3CCN(c4cccc(C(F)(F)F)c4)CC3)c(=O)c2cc1OC	?	12.6µM*	.
O=P(O)(OP(=O)(O)c1ccccc1)c1ccccc1 (tested in a mixture with another compound)	-11.9%[9.22 µM]	-4.2%[9.22 µM]	4.7%[11.4 µM]
CCOc1cc2[nH]c(=S)n(CCCC(=O)N3CCC4(CC3)OCCO4)c(=O)c2cc1OCC	-1.6%	-3.0%	1.1%
C=C[C@@H]1CN2CC[C@@H]1C[C@H]2[C@H](O)c1ccnc2ccccc12	.	.	1.6%[11.4 µM]
N[C@@H]1CCc2cc(O)c(O)cc2C1	5.9%	16.1%	-20.4%
c1ccc(CCCN2CCN(CCOC(c3ccccc3)c3ccccc3)CC2)cc1	?	31.6µM*	1.5%
Cc1nc2ccccc2cc1C[N+]12CN3CN(CN(C3)C1)C2	-2.0%[9.22 µM]	-1.2%[9.22 µM]	1.6%[11.4 µM]
CC[C@@]12CCCN3CC[C@@]4(c5ccc(OC)c(O)c5N(C(C)=O)[C@H]4CC1)[C@H]32	.	.	2.7%[11.4 µM]
C[C@H]1C(=O)O[C@H]2CCN3CC=C(COC(=O)[C@](C)(O)[C@@]1(C)O)[C@H]23	.	.	-3.2%[11.4 µM]
Cn1cc(CCC(=O)N2CCC3(CC2)OCCO3)c2ccccc21	1.2%	5.2%	0.1%
CC(C)(O)[C@H]1[C@H]2OC(=O)[C@@H]1[C@]1(O)C[C@H]3O[C@]34C(=O)O[C@H]2[C@]14C (tested in a mixture with another compound)	20.4%	12.9%	0.3%
Cc1ccccc1C(=O)Nc1ccc2nc(SCC(=O)N(C)c3ccccc3)sc2c1	-12.8%	?	.
N[C@@H](Cc1ccccc1)P(=O)(O)O	-2.6%[9.22 µM]	1.3%[9.22 µM]	0.6%[11.4 µM]
SMILES	p53ts 32C kill	p53ts 39C kill	FLuc inh
CO[C@H]1[C@H](O)[C@H](O[C@@H]2[C@H](Oc3cccc4c(O)c5c(=O)oc6ccc(C)c7c(=O)oc(c34)c5c67)O[C@@H](C)[C@H](O)[C@H]2O)O[C@@H](C)[C@@H]1O	-2.6%[9.22 µM]	-14.8%[9.22 µM]	1.3%[11.4 µM]
CCCOc1ccc2[nH]cc(C3=CCNCC3)c2n1	-4.4%	-9.4%	12.6µM*
Cc1c2ccncc2c(C)c2c1[nH]c1ccccc12	12.6µM*	12.6µM*	-0.3%[25.5 µM]
[O-]/[N+](=C/c1cccnc1)c1ccc(Br)cc1	-23.9%	-10.2%	10µM*
NC[C@H](O)c1cc(O)c(O)cc1F	-7.4%	6.5%	0.5%
COc1ccc(OCC(=O)N2CCN(Cc3cc(=O)n4nc(-c5ccc(OC)cc5)sc4n3)CC2)cc1	-7.1%	8.4%	.
CCCCCCCC/C=C\CCCCCCCC(N)=O	-9.1%	31.6µM*	0.3%
NNC(=O)c1ccc(O)cc1	-23.3%	-10.1%	12.6µM*
C[C@@H](Cc1ccccc1)NCCC(c1ccccc1)c1ccccc1	0.0%[20.6 µM]	12.6µM*	11.8%[25.5 µM]
N[C@H](Cn1ccc(=O)[nH]c1=O)C(=O)O	-3.4%	13.2%	-1.0%
CC(CCc1ccccc1)NC(C)C(O)c1ccc(O)cc1 (stereo unspecified)	3.9%	4.9%	1.3%[25.5 µM]
CC(C)[C@H](CO)Nc1nc(Nc2cccc(Cl)c2)c2ncn(C(C)C)c2n1	33.5%	-16.0%	1.8%
COC1=C[C@H]2[C@@H]3Cc4ccc(OC)c(O)c4[C@@]2(CCN3C)CC1=O	.	.	4.1%[11.4 µM]
Cc1oc(-c2ccc(Cl)cc2)nc1CS(=O)CC(=O)N1CCC2(CC1)OCCO2 (stereo unspecified)	1.9%	-8.5%	2.0%
C1=C(c2c[nH]c3ccccc23)CCNC1	4.4%	-6.1%	-2.2%
C[C@@H]1Cc2cc3c(cc2C(c2ccc(N)cc2)=NN1)OCO3	4.7%	12.6%	-4.4%
N[C@H](CCl)C(=O)O	12.9%	20.6%	0.3%
c1ccc2c(c1)[nH]c1cnccc12	6.6%	21.6%	-2.0%[25.5 µM]
CC(=O)OC1CC(OC(C)=O)[C@]2(C)C(CC(OC(C)=O)[C@]3(C)C2CC[C@@]2(C)C(c4ccoc4)C[C@H]4O[C@]432)C1(C)C (stereo partly specified)	-3.5%	1.4%	.
O=C1C=CC(=O)c2c1ccc1c2ccc2ccccc21	10µM*	10.9%[20.6 µM]	4.2%[25.5 µM]
O=C(O)C1=CCCN(CCOC(c2ccc(C(F)(F)F)cc2)c2ccc(C(F)(F)F)cc2)C1	12.5%	-19.1%	-5.9%
CC1=CC(=O)c2c(O)cccc2C1=O	6.31µM*	10µM*	.
Cc1cc2c(C(C)C)c(O)c(O)c(C=O)c2c(O)c1-c1c(C)cc2c(C(C)C)c(O)c(O)c(C=O)c2c1O	20µM*!	20µM*	-6.1%
CN1CCN(c2ccc([N+](=O)[O-])c3[nH]o[n+](=O)c23)CC1	?	-20.9%[9.22 µM]	-9.6%[11.4 µM]
CO[C@@H]1CC=C2CCN3CCC4=C(CC(=O)OC4)[C@]23C1	10.7%	22.2%	0.3%
SMILES	p53ts 32C kill	p53ts 39C kill	FLuc inh
CC[C@H](CO)NC(=O)[C@@H]1C=C2c3cccc4c3c(cn4C)C[C@@H]2N(C)C1	23.7%	14.5%	-1.8%
CC(=O)OC1C[C@@]2(C)C(c3ccoc3)C[C@H]3O[C@@]32[C@@]2(C)C(=O)C(O)=C3C(C)(C)C(=O)C=C[C@]3(C)C12 (stereo partly specified)	1.58µM*	?	.
O=S(=O)(NCCO)c1cc[c]([Sb](=[O])([OH])[OH])cc1	14.2%[9.22 µM]	17.2%[9.22 µM]	-1.3%[11.4 µM]
COc1cc(C=C(C#N)C#N)cc(O)c1O	-25.4%	-25.3%	0.2%
CC(C)(C)c1ccc(C(=O)Nc2ccc3nc(SCC(=O)N4CCCC4)sc3c2)cc1	12.6µM*	3.16µM*	.
CC1=C(O)C(=O)[C@H]2O[C@@H]2C1=O	15.8µM*	?	-0.4%
C=CCN1C[C@@H](C)N([C@H](c2ccc(C(=O)N(CC)CC)cc2)c2cccc(OC)c2)C[C@H]1C	-5.2%	14.9%	-2.7%
CCOc1ccc(NC(=O)CSc2oc(-c3ccccc3)nc2S(=O)(=O)c2ccc(Cl)cc2)cc1	?	2µM*	.
